From PubChem BioAssay
EPAC1 antag: EPAC1 (human) antagonism. O95398. EPAC1 GEF assay, Rap1b-BODIPY-GDP exchange fluorescence. Potency, µM (top dose mostly 115 µM), actives largely listed as inhibitors. actives 0.14% (n = 360,000). AID 720709; also: nearly all actives have a fitted effect of over 50% in size
EPAC2 agonist: agonists of human EPAC2 (RAPGEF4); Potency, µM (doses to about 154 µM), most hits filed as activators; Q8WZA2; actives 0.079% (n = 360,000); EPAC2 activation, biochemical qHTS; response scale: 100% = 6.5 mM cAMP response; AID 720711; also: nearly all actives have a fitted effect of over 50% in size
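Guanine nucleotide exchange by EPAC2 is measured as reduced fluorescence of BODIPY-GDP once it is released from 250 nM Rap1B. Plates are read kinetically for 30 min at room temperature; results are scaled to 6.5 mM cAMP.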
EPAC2 antagonist: EPAC2 (human) antagonism | Q8WZA2 | EPAC2 GEF exchange of Rap1B-BODIPY-GDP, fluorescence | Potency, µM (doses to about 114 µM), most hits filed as inhibitors | actives 0.18% (n = 360,000) | AID 720708; also: nearly all actives have a fitted effect of over 45% in size
USP1 inh: inhibitors of human USP1/UAF1 deubiquitinase | O94782 | recombinant USP1/UAF1, Ub-Rhodamine cleavage fluorescence | Potency, µM (doses to about 57.1 µM), actives largely listed as inhibitors | actives 0.23% (n = 390,000) | AID 743255; also: nearly all actives have a fitted effect of over 60% in size
Target sequence (O94782 whole entry, looked up): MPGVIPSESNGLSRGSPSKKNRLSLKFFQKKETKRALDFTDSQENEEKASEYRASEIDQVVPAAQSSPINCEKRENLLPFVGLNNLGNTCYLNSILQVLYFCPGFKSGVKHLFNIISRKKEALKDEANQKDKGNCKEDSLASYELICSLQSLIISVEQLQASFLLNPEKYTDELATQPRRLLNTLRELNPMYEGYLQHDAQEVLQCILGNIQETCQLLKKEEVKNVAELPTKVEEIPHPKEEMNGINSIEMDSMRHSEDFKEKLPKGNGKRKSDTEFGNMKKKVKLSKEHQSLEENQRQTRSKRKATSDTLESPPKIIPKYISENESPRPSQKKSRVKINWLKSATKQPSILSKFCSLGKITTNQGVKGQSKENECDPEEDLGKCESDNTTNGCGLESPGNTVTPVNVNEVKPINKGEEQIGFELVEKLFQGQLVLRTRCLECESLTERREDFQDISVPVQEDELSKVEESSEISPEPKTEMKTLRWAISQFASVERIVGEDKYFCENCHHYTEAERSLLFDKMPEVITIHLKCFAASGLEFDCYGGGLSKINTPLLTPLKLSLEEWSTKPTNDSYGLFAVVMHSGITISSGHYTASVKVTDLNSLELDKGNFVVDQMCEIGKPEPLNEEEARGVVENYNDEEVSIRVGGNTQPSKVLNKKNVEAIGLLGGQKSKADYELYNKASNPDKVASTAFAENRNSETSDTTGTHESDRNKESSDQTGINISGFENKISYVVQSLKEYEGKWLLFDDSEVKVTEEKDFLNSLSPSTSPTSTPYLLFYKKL
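1 nM enzyme complex + cpd, 15 min RT; start with Ub-Rho 150nM final; kinetic fluorescence ex 480/em 540, 6 reads q60 s. Buffer 50mM HEPES pH 7.8, 0.5mM EDTA, 0.1 mg/ml BSA, 1mM TCEP, 0.01% Tween-20.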
EPAC1 agonist: EPAC1 (human) agonism; O95398; actives 0.073% (n = 360,000); EPAC1 agonist qHTS, biochemical assay; response scale: 100% = response to 6.5 mM cAMP; AID 720707; Potency, µM (doses to about 154 µM), hits mostly activators; also: nearly all actives have a fitted effect of over 60% in size
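Nucleotide exchange by EPAC1 (100 nM) on Rap1B–BODIPY-GDP (250 nM) in the presence of 50 uM GDP is tracked fluorescently at 480/540 nm over 30 min. Signals are normalized to a 6.5 mM cAMP control.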
Large screens that a line does not name were inactive. Rows were chosen to be rich in hits. Some 0.49% of all compounds tested hit in one or more screens of this group. Calls follow the shape of the dose curve; as a rule, active = well fitted curve in the direction sought with a large enough effect; inconclusive = small, poorly fitted or top-dose-only effect, or another doubt; inactive = no such curve, though single readings can be large; an effect the other way counts as inactive or inconclusive.

COc1cc(NC(=O)c2cnc(N)s2)cc(C(=O)Nc2cccc(C(F)(F)F)c2)c1	EPAC1 antag 40µM
O=C(O)CSc1cc(NS(=O)(=O)c2ccc(Br)cc2)c2ccccc2c1O	EPAC1 antag 56.2µM, EPAC2 antagonist inconclusive, USP1 inh 35.5µM
Cc1cccc(C)c1-n1c(C)cc(/C=N\Nc2ccc([N+](=O)[O-])cn2)c1C	EPAC2 agonist 4µM
COc1cc2c3nnc(-c4ccc(F)cc4)c-3cn(Cc3ccccc3)c2cc1OC	USP1 inh 31.6µM
O=C1/C(=C/C=C/c2ccco2)SC(=S)N1c1ccc(O)cc1	EPAC1 antag inconclusive
Cc1nc(-c2ccc(Cl)cc2)sc1CCNC(=O)c1ccco1	none (no result: EPAC1 antag, EPAC2 agonist, EPAC2 antagonist, EPAC1 agonist)
Nc1c2c(=O)[nH]c(O)cc2nn1-c1ccccc1	EPAC1 antag 89µM, USP1 inh inconclusive
O=[N+]([O-])c1ccc(NN=Cc2cccc(O)c2)nc1	none
O=C1c2cccnc2C(=O)N1CO	none
CCOC(=O)c1ccc(NC(=O)C2Cc3ccccc3CN2S(=O)(=O)c2ccc(Cl)cc2)cc1 (stereo not given)	none (no result: EPAC1 antag, EPAC2 agonist, EPAC2 antagonist, EPAC1 agonist)
O=C(CN1C(=O)N/C(=C\c2ccccc2OCc2ccc(C(=O)O)cc2)C1=O)Nc1ccc(F)cc1	EPAC1 antag inconclusive
CCCCOc1c(Br)cc(/C=N/O)cc1OCC	EPAC1 antag inconclusive, EPAC2 antagonist 28µM, USP1 inh inconclusive
CN(C)c1ccc(/C=C(/C#N)C(=O)Nc2nc3c(s2)CCN(Cc2ccccc2)C3)cc1	EPAC2 agonist 100µM, USP1 inh inconclusive
COc1ccc(N=Nc2nc3ccc(Br)cc3n2C)cc1	EPAC1 agonist 112µM
Fc1ccc(C2=CC(c3ccc(Br)o3)n3ncnc3N2)cc1 (stereo not given)	EPAC1 agonist 100µM
O=C1CC(=O)Nc2cc(S(=O)(=O)Nc3ccc(Cl)c(C(F)(F)F)c3)ccc2N1	EPAC2 antagonist 35.5µM
CCOC(=O)c1ccc(OCC2c3cc(OC)c(OC)cc3CCN2C(=O)c2ccc(S(=O)(=O)N3CCCC3)cc2)cc1 (stereo not given)	none (no result: EPAC1 antag, EPAC2 agonist, EPAC2 antagonist, EPAC1 agonist)
O=C(O)C1Nc2c(Cl)cc(Cl)cc2C2C=CCC12 (stereo not given)	EPAC1 antag 18µM, USP1 inh inconclusive
Cc1ccc(S(=O)(=O)/N=C2\C=C(NS(=O)(=O)c3ccccc3)C(=O)c3ccccc32)cc1	EPAC1 antag inconclusive, EPAC2 antagonist inconclusive, USP1 inh 18µM
O=C(COc1ccccc1[N+](=O)[O-])Nc1cccc(C(=O)Nc2ccccc2C(=O)O)c1	EPAC1 antag 71µM
O=C(O)C1Nc2c(Cl)cc(Cl)c(Cl)c2C2C=CCC12 (stereo not given)	EPAC1 antag inconclusive
CCOc1ccc(N(CC)S(=O)(=O)N2CCCC(C(=O)NCCc3ccccc3OC)C2)cc1 (stereo not given)	none (no result: EPAC1 antag, EPAC2 agonist, EPAC2 antagonist, EPAC1 agonist)
CCN(CC)c1ccc2cc(C=O)c(=O)oc2c1	EPAC2 agonist 100µM, USP1 inh 16µM, EPAC1 agonist 100µM
CCCNC(=O)c1ccc2c(=O)c(O)c(-c3ccc(C)cc3)[nH]c2c1	none
CC1CCN(c2ccc3c(c2)S(=O)(=O)c2cccc(C(=O)NCc4ccc(F)cc4)c2C3=O)CC1	USP1 inh inconclusive
COc1ccccc1C(=O)Oc1ccc2c(c1)O/C(=C\c1ccncc1)C2=O	USP1 inh inconclusive, EPAC1 agonist 100µM
COc1ccccc1C1SCCN1S(C)(=O)=O (stereo not given)	EPAC2 agonist 7.9µM
COc1ccc(-c2nc3sc(CCNC(=O)c4cc(Cl)ccc4OC)c(C)n3n2)cc1	none (no result: EPAC1 antag, EPAC2 agonist, EPAC2 antagonist, EPAC1 agonist)
Cc1ccc(C(=O)NCCc2ccc(Cl)cc2)cc1-n1c(C)nc2cccnc21	none (no result: EPAC1 antag, EPAC2 agonist, EPAC2 antagonist, EPAC1 agonist)
CCc1ccc(NC(=O)c2sc3nc(C)cc(C)c3c2NC(=O)c2ccccc2OC)cc1	none (no result: EPAC1 antag, EPAC2 agonist, EPAC2 antagonist, EPAC1 agonist)
CCOC(=O)c1c(NC(=O)/C=C/C(=O)O)sc(C)c1-c1ccc(C(C)(C)C)cc1	EPAC1 antag 56µM, EPAC2 antagonist inconclusive, USP1 inh 32µM
O=[N+]([O-])c1cc(-c2nc(-c3ccccc3)no2)ccc1NCc1cccnc1	none (no result: EPAC1 antag, EPAC2 agonist, EPAC2 antagonist, EPAC1 agonist)
COc1cc(/C=C/C(=O)c2ccc3c(c2)OCCO3)cc(Br)c1OCC(=O)N(C)C	EPAC1 antag 79.4µM
O=C1/C(=C/c2ccc(O)c(O)c2)Oc2cc(O)ccc21	EPAC1 antag inconclusive
COc1cc(C(=O)NCc2ccc3c(c2)CCN3C(=O)c2ccncc2)cc(OC)c1OC	none (no result: EPAC1 antag, EPAC2 agonist, EPAC2 antagonist, EPAC1 agonist)
O=C(O)c1ccc(NC2=C/C(=N/S(=O)(=O)c3ccccc3)c3ccccc3C2=O)cc1	EPAC1 antag inconclusive, EPAC2 antagonist inconclusive, USP1 inh 2.8µM
Cc1cc(/C=N/NC(N)=S)c(O)c(/C=N/NC(N)=S)c1	EPAC2 agonist inconclusive, USP1 inh inconclusive, EPAC1 agonist 40µM
CCOC(=O)c1c(C)oc2nc(C)nc(Nc3ccc(C)c(Cl)c3)c12	none (no result: EPAC1 antag, EPAC2 agonist, EPAC2 antagonist, EPAC1 agonist)
CCN1CCN(Cc2c(O)ccc3c2O/C(=C\C=C\c2ccccc2OC)C3=O)CC1	EPAC2 agonist inconclusive, USP1 inh 28µM, EPAC1 agonist 56µM
COc1ccc(/C=C2\Oc3cc(OC(=O)N4CCOCC4)ccc3C2=O)cc1	none
CCOC(=O)N1CCN(C2=C(NS(=O)(=O)c3ccc(C)cc3)C(=O)c3ccccc3C2=O)CC1	USP1 inh 22µM
O=C(NCc1ccccc1C(F)(F)F)c1cccc2c1C(=O)c1ccc(N3CCCCC3)cc1S2(=O)=O	EPAC2 agonist 100µM, USP1 inh inconclusive
CCN(CC)c1ccc(C=C(c2nnnn2-c2ccccc2)c2nnnn2-c2ccccc2)cc1	USP1 inh inconclusive
Cc1c(Cl)cccc1N1C(N)=C(C#N)C(c2cc(CN3CCOCC3)cs2)C2=C1CCCC2=O (stereo not given)	none (no result: EPAC1 antag, EPAC2 agonist, EPAC2 antagonist, EPAC1 agonist)
CCOc1ccc(N2CC(c3nc4ccccc4n3CCOc3ccccc3)CC2=O)cc1 (stereo not given)	none (no result: EPAC1 antag, EPAC2 agonist, EPAC2 antagonist, EPAC1 agonist)
O=C(Oc1ccc2c(c1)O/C(=C\c1ccncc1)C2=O)c1cccs1	none
